Assay results as given in PubChem BioAssay AID633 (Emory University Molecular Libraries Screening Center, 2007).
The whole screen tested about 86,000 compounds, of which about 1,100 (1.3%) were called active.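 How the source made its calls: active means compounds whose percent inhibition of the receptor-coactivator binding signal exceeds about 50% in the single-dose screen (limit read from the data); inactive means the rest.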 Only a selection was taken, and actives are over-represented in it overall.

The molecules below were run against Estrogen receptor beta (Homo sapiens) (UniProt Q92731) (assay: inhibitors of ERβ-SRC1 coactivator interaction, primary screen, biochemical, TR-FRET, ERβ LBD, SRC-1 peptide (AID 633;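 further: 0% = receptor plus peptide wells without compound and 100% = peptide-only wells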)). Details: TR-FRET ER-beta LBD / SRC1-Cy5 peptide binding; at 25.6 µM; active compounds read high; receptor agonist-loaded with 1 µM estradiol.
Sequence of Estrogen receptor beta (Homo sapiens) (Q92731 whole entry, looked up, the tested form may be a part): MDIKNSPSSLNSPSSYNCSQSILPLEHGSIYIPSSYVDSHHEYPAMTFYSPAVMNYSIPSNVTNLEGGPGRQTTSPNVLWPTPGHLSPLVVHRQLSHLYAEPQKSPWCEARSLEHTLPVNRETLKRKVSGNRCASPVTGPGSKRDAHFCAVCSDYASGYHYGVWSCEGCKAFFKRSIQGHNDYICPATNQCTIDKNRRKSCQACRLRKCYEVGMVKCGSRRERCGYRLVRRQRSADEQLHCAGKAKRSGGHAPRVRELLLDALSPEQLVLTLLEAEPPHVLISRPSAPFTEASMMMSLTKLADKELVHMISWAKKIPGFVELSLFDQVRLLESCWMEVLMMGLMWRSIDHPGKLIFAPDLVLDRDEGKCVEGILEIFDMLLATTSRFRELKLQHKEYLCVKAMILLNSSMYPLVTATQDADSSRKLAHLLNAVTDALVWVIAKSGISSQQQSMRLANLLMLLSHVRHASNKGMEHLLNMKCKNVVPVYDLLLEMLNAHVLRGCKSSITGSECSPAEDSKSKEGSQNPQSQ

inhibition, active:
ON=C1/C(=N\O)CC2(C/C1=N/O)OCCO2 60.3%, N#Cc1c(NC(=O)CSc2nc3ccccc3c(=O)n2Cc2ccco2)sc2c1CCCC2 50.4% [fluorescence artefact?], CCN1CCN(C(c2cccnc2)c2cc(Cl)c3cccnc3c2O)CC1 (configuration not stated) 72.4% [fluorescence artefact?], COC(=O)c1cccc(NC(=O)CSc2nc(C)cc(=O)[nH]2)c1 50.1% [fluorescence artefact?], O=C(NCc1ccccn1)c1ccc2nc(-c3ccco3)c(-c3ccco3)nc2c1 93% [fluorescence artefact?], COc1ccc(N2C(=O)C3CCCN3C2c2cc(OC)c(OC)cc2OC)cc1 (configuration not stated) 98.9% [fluorescence artefact?], Brc1ccc(-c2nnc(-c3ccccc3)o2)o1 60.6% [fluorescence artefact?], CC1(N2CCOCC2)CC2(O)C(=[N+]1[O-])CCc1nonc12 (configuration not stated) 58.1%, C1=C(N2CCOCC2)/C(=C/c2nc3ccccc3[nH]2)CC1 72.1%, Cc1coc2c(O)cc3c(c12)OC1(N2CCCCC2)C(=O)NCCCC31 (configuration not stated) 60.9% [fluorescence artefact?], CN(C)CCCNc1c2c(c(C#N)c3nc4ccccc4n13)CCC2 70.9% [fluorescence artefact?]

inhibition, inactive:
O=C(CCC(=O)c1cccs1)NCc1ccccc1 12.1%, CC(=O)Nc1ccc(S(=O)(=O)N2CCN(C(=O)c3ccccc3F)CC2)cc1 -9.27%, CC(CO)N1CCS(=O)(=O)CC1 (configuration not stated) -15%, CC(C)CC(N=C1NC(C)(C)Cc2ccccc21)C(=O)O (configuration not stated) -1.78%, Cc1ccc(Cn2c(C)nc3c(c2=O)c2nc4ccccc4nc2n3Cc2ccco2)cc1 36%, O=C(Cn1nnc(-c2ccccc2)n1)NCc1ccc2c(c1)OCO2 9.19%, N#Cc1c2c(c(N3CCN(CCO)CC3)n3c1nc1ccccc13)CCCC2 -8.78%, COc1ccc(-c2n[nH]c(C)c2-c2ccc(OC)c(OC)c2)c(O)c1 3.54%, COc1ccc(CCn2c(=N)c(C(=O)NCc3ccco3)cc3c(=O)n4cccc(C)c4nc32)cc1 48.1%, COCCOCCn1cnc2ccccc21 -1.14%, Cc1ccc2nc(S(=O)(=O)O)[nH]c2c1 3.08%, O=c1onc(-c2cccs2)n1Cc1ccccc1 -0.76%, CN(c1ccc(C(=O)NCc2ccccn2)cc1)S(C)(=O)=O -12.6%, CC(NC(=O)CN1CCN(Cc2ccc(Cl)cc2)C1=O)c1ccc2c(c1)OCCO2 (configuration not stated) -8.28%, COC(=O)CSc1snnc1-c1ccc(Cl)c(Cl)c1 -8.59%, CCOC(=O)c1[nH]c2ccc(OC)cc2c1NC(=O)CCN1CCN(Cc2ccccc2)CC1 5.39%, CC1CCCC(NC(=O)CN2CCN(Cc3ccc(Cl)cc3)C2=O)C1C (configuration not stated) -3.92%, O=C(Nc1ccccc1)c1ccc2c(c1)OCO2 35.7%, Cn1nc(-c2ccccc2)c(CSc2cccc(Cl)c2)c1Cl -3.81%, CCOc1ccc(S(=O)(=O)Nc2ccc(S(=O)(=O)Nc3cc(OC)ccc3OC)cc2)cc1 -5.81%, CCOC(=O)c1ccc(COC(=O)CCc2nc(-c3ccccc3)c(-c3ccccc3)o2)cc1 1.8%, Cc1nn(C)cc1CNC(=O)Nc1ccc(Cl)cc1 -6.02%, COc1ccccc1NC(=O)C1CCCN(c2cc(C)nc3ncnn23)C1 (configuration not stated) -2.37%, COc1ccc(C(C#N)Nc2ccccc2C)cc1 (configuration not stated) -1.62%, CCCCNC(=O)c1c[nH]c2ccc(S(=O)(=O)Nc3ccc(OCC)cc3)cc2c1=O 29.9%, O=C(CCCn1c(SCC(=O)c2ccccc2)nc2ccccc2c1=O)NCC1CCCO1 (configuration not stated) -2.4%, CC(=O)NC1(c2cccc(F)c2)CCN(CC(=O)NC(C)C)CC1 -7.62%, Oc1c(CN2CCN(c3ccc(F)cc3)CC2)cc(Cl)c2cccnc12 1.3%, O=C(CSC1=Nc2ccccc2C2=NC(CC(=O)NCc3ccco3)C(=O)N12)NCc1ccco1 (configuration not stated) 16.1%, CCOC(=O)c1ccccc1NS(=O)(=O)c1ccc(OC)cc1 -1.65%, C=CCn1c(SCCOc2ccc(OC)cc2)nnc1C(NC(=O)c1ccc(OC)cc1)C(C)C (configuration not stated) 6.7%, Cc1nc2ccc(C(=O)N3CCN(c4ccccc4)CC3)cc2s1 -22%, N#CCSc1nc2ccccc2c(=O)n1-c1ccccc1 8.58%, CCCCc1nnc(NC(=O)CSc2nc(C)cc(=O)[nH]2)s1 27.8%, Cc1cc(N2CCN(S(=O)(=O)c3ccc(C)c(C)c3)CC2)c2ccccc2n1 3.59%, COc1ccccc1NC(=O)CSc1nnc(C)n1CC1CCCO1 (configuration not stated) -11.8%, C=C(C)Cn1c(SCC(=O)NCc2ccco2)nc2sc3c(c2c1=O)CCC3 9.18%, CCN(CC)CCn1c2ccc(Cl)cc2c2nc(C)sc21 -0.33%, Cc1cc(C)cc(N(CC(=O)N2CC=C(c3ccccc3)CC2)S(=O)(=O)c2c(C)noc2C)c1 -1.97%, CC(C)(O)C(=O)NN(C(=O)c1ccccc1)c1cccc(Br)c1 -3.36%, COCCCn1c2nc3ccccc3nc2c2c(=O)n(Cc3ccc(Cl)cc3)c(C)nc21 12.9%, O/N=C1\CC2(Cc3nonc31)OCCO2 23%, Cc1cc(=O)oc2cc(OCC3CC(c4ccccc4Cl)=NO3)ccc12 (configuration not stated) -1.82%, COc1ccc(-c2nnc(SCC(=O)c3ccco3)n2-c2ccccc2)cc1 7.14%, Cn1c(NN)nc2sc3c(c2c1=O)CCC3 -7.13%, CCOC(=O)c1sc(C)c2c1NC(C)(c1cccc3ccccc13)NC2=O (configuration not stated) 14.4%
